Tested on: Scedosporium aurantiacum CBS 136046
Assay: growth inhibition relative to DMSO control (OD600); higher = more antifungal activity, active = 80 or more; extreme values may be limits of the assay
Conditions: 5 µM; 72 h; 37 °C
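Note: conidia screened in RPMI 1640 medium under 5% CO2, growth read by spectrophotometer, medium with 0.5% DMSO serving as the untreated reference.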

Question: Which growth inhibition does the source give for `CCOC(=O)Nc1cc(NC(C)CC(C)CN(CC)CC)c2nc(-c3ccccc3)c(-c3ccccc3)nc2n1` (stereo not drawn) here?
Answer: 36.4% (inactive)

Question: `O=C(Cn1cnc2ccccc2c1=O)Nc1ccccc1` was tested. Which growth inhibition did it give?
Answer: 1.51% (inactive)

Question: Which growth inhibition does the source give for `Cc1ccn2c(C(=O)NCc3ccccc3)c(C)nc2c1` here?
Answer: 34% (inactive)

Question: For `COc1ccc2c(c1)cc(CNC(=O)c1cc3ccccc3o1)n2CC(=O)O`, which growth inhibition is on record?
Answer: 17.7% (inactive)

Question: Which growth inhibition does the source give for `CCC(C)n1ncn(-c2ccc(N3CCN(c4ccc(OCC5COC(Cn6cncn6)(c6ccc(Cl)cc6Cl)O5)cc4)CC3)cc2)c1=O` (stereo not drawn) here?
Answer: 57.2% (inactive)

Question: With `CC(N)C12CC3CC(CC(C3)C1)C2` (stereo not drawn) as the molecule, how does the growth inhibition read?
Answer: 10.8% (inactive)

Question: `Cc1nc(N(C)C(=O)Cc2ccc(-c3ccccn3)cc2)sc1S(N)(=O)=O` was tested. Which growth inhibition did it give?
Answer: 4.79% (inactive)

Question: How did the growth inhibition turn out when `C[C@@H](O)[C@H](N)C(=O)NS(=O)(=O)c1cccc(-c2ccc3[nH]ncc3c2)c1` was run?
Answer: 21% (inactive)

Question: Which growth inhibition does the source give for `CC[C@@]1(O)C(=O)OCc2c1cc1n(c2=O)Cc2cc3c(CN(C)C)c(O)ccc3nc2-1` here?
Answer: 21.5% (inactive)

Question: How did the growth inhibition turn out when `CSc1ccc2c(c1)C(N1CCN(C)CC1)Cc1ccccc1S2` (stereo not drawn) was run?
Answer: 46.7% (inactive)

Question: Which growth inhibition does the source give for `CC(C)Cn1c(=O)n(C)c(=O)c2c(-c3cncn3C)n(Cc3cccc4ccccc34)nc21` here?
Answer: 29% (inactive)

Question: How did the growth inhibition turn out when `FC(F)(F)Oc1ccc(Nc2ccc3cccc(Cl)c3n2)cc1` was run?
Answer: 25.3% (inactive)

Question: Which growth inhibition does the source give for `C[C@@H](NC(=O)c1cccc(-c2cnc(-c3cc4ccccc4cn3)[nH]2)c1)c1ccc(F)cc1` here?
Answer: 18.9% (inactive)

Question: Which growth inhibition does the source give for `Cc1cc(C2CCCCC2)n(O)c(=O)c1` here?
Answer: 18.5% (inactive)

Question: With `CCc1cc(CCC(=O)Nc2ccccc2O)c(O)nc1C` as the molecule, how does the growth inhibition read?
Answer: 5.23% (inactive)

Question: Which growth inhibition does the source give for `Oc1c(C(Nc2ccccn2)c2ccccc2)ccc2cccnc12` (stereo not drawn) here?
Answer: 35.9% (inactive)

Question: How did the growth inhibition turn out when `O=C(O)CCNC(=O)c1ccccc1` was run?
Answer: 36.7% (inactive)

Question: For `O=C(c1ccc(F)cc1)N1CCN2C(=O)c3ccccc3C12c1ccccc1` (stereo not drawn), which growth inhibition is on record?
Answer: 12.5% (inactive)

Question: Which growth inhibition does the source give for `CO[C@@]1(NC(=O)Cc2cccs2)C(=O)N2C(C(=O)O)=C(COC(N)=O)CS[C@@H]21` here?
Answer: 20.8% (inactive)

Question: Which growth inhibition does the source give for `CCCCc1ccc(S(=O)(=O)Nc2cc(C)on2)cc1` here?
Answer: 2.13% (inactive)

Question: `C[C@H](NC(CC(=O)c1ccccc1C(F)(F)F)C(=O)O)c1ccccc1` (stereo partly drawn) was tested. Which growth inhibition did it give?
Answer: 2.25% (inactive)

Question: Which growth inhibition does the source give for `CC(C)(C)c1ccc(Oc2ccc(N)cc2)cc1` here?
Answer: 15.8% (inactive)

Question: Which growth inhibition does the source give for `COc1ccc(OCc2ccc(COc3c(Cl)cccc3Cl)cc2)c(Cl)c1` here?
Answer: 21.7% (inactive)

Question: `Clc1cc(Cl)c2c(c1)CCc1ccccc1C2n1ccnc1` (stereo not drawn) was tested. Which growth inhibition did it give?
Answer: 80.2% (active)

Question: Which growth inhibition does the source give for `N#Cc1c(F)c(Cl)c(NCc2ccccc2)c(C#N)c1F` here?
Answer: 38.1% (inactive)

Question: With `O=C(CSc1nnc(Br)n1-c1ccc(C2CC2)c2ccccc12)Nc1ccc(C(=O)O)cc1Cl` as the molecule, how does the growth inhibition read?
Answer: 18.4% (inactive)

Question: With `CC(C)(C)c1ccc(OCCn2nc(C(=O)O)c3ccccc3c2=O)cc1` as the molecule, how does the growth inhibition read?
Answer: 16.2% (inactive)

Question: `CCc1ccccc1OCCN1CCCCCC1` was tested. Which growth inhibition did it give?
Answer: 26.2% (inactive)

Question: How did the growth inhibition turn out when `CC(C)(C)c1ccc(C(Cn2cccc(C(F)(F)F)c2=O)NC2Cc3ccccc3C2)cc1` (stereo not drawn) was run?
Answer: 28.9% (inactive)

Question: For `COCCn1cnc2c(O)nc(Nc3ccccc3)nc21`, which growth inhibition is on record?
Answer: 5.59% (inactive)

Question: `CCOC(=O)N[C@@H]1CC[C@@H]2[C@@H](C1)C[C@H]1C(=O)O[C@H](C)[C@H]1[C@H]2/C=C/c1ccc(-c2cccc(F)c2)cn1` was tested. Which growth inhibition did it give?
Answer: 44.3% (inactive)

Question: With `O=C1NC(=O)C(Br)=C1Br` as the molecule, how does the growth inhibition read?
Answer: 24.4% (inactive)

Question: Which growth inhibition does the source give for `O=[N+]([O-])c1cn(Cc2nc(O)nc(O)c2Br)cn1` here?
Answer: 20.5% (inactive)

Question: With `CCNC(=O)Nc1cc(-c2ccccc2)c(-c2cncc(C(=O)O)c2)cn1` as the molecule, how does the growth inhibition read?
Answer: 8.53% (inactive)

Question: `O=C(Nc1ccc(Cl)c(C(F)(F)F)c1)C(CCCl)C(=O)Nc1ccc(Cl)c(C(F)(F)F)c1` was tested. Which growth inhibition did it give?
Answer: 0% (inactive)

Question: `CN(O)C(=O)c1cc2c(CN3CCC[C@H]3C(N)=O)cn(Cc3ccc(F)cc3)c2cn1` was tested. Which growth inhibition did it give?
Answer: 1.58% (inactive)

Question: With `Nc1nc2c(ncn2COC(CO)CO)c(=O)[nH]1` as the molecule, how does the growth inhibition read?
Answer: 11.1% (inactive)

Question: With `O=C(NCc1ccc(F)cc1)c1c(O)c2ncccc2[nH]c1=O` as the molecule, how does the growth inhibition read?
Answer: 2.42% (inactive)
